We go through seven molecules from PubChem BioAssay (NCATS).

In assay [1] the target is Lysosomal acid glucosylceramidase (Homo sapiens) (UniProt P04062). As to the kind of experiment: Glucocerebrosidase-p2 (AID 348; in the data active means potency below about 10 µM; further: potency means the concentration at half of the fitted maximal effect). The note with it: purified GBA, blue fluorogenic substrate, 40 min. A digest of the protocol: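 Compounds titrated from 0.6 nM upwards against 0.2 nM enzyme in pH 5.9 citric acid/KH2PO4, taurocholate, tween-20; blue fluorogenic substrate 80 uM, 40 min room temperature, stopped and read Ex 365/Em 440 for AC50.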

Assay [2] is described as follows: AP1 Signaling Pathway (AID 357).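 Further: ME-180 reporter cells stimulated with EGF at its EC50 level; on the % scale 0 is the no-effect control and ±100 the full control effect.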 The settings on record: ME-180 AP-1-bla reporter, EGF-induced, beta-lactamase ratio, 5 h; at 7.69 µM (top of the series) unless noted. A digest of the protocol: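 Titration-series screen for positive or negative modulators of EC50 EGF-induced signaling in ME-180 cells carrying an AP-1-driven beta-lactamase reporter. After 5 hours at 37 degrees Celsius, CCF4 460nm/530nm emission ratio gave %Activity; AC50 values derived.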

Assay [3] deals with Cytochrome P450 1A2 (Homo sapiens) (UniProt P05177). As to the kind of experiment: p450-cyp1a2 (AID 410; calls by dose curve; further: potency means the concentration at half of the fitted maximal effect;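 on activity change, negative = inhibition: -100% = full effect of reference inhibitor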). The settings on record: recombinant CYP1A2, luciferin-ME demethylation, luminescence; series mostly up to 57 µM. A digest of the protocol:
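Luminescent readout of luciferin formed from Luciferin-ME by human CYP1A2; data normalized against complete inhibition by 57 uM furafylline. Enzyme 20nM, substrate 100uM at Km, 100mM KPO4 buffer, 60 min reaction at room temperature.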

Assay [4] is described as follows: Stat Signaling Pathway (AID 446).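 Further: ME-180 cervical cancer cells given 40 pM IL-6 alongside compound; SIE-controlled beta-lactamase reporter measured as 460/530 nm FRET emission ratio; on the % scale 0 is the no-effect control and ±100 the full control effect.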 The note with it: ME-180 (cervical carcinoma) SIE beta-lactamase reporter, IL-6 stimulated, 5 h; at 7.69 µM (top of the series) unless noted. The gist of the method: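 IL-6/STAT signaling read in ME-180 cells via an SIE beta-lactamase reporter. Stimulus was 40 pM IL-6 (its AC50) for 5 hrs, so both activation and inhibition register.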
Assay [5] concerns the target Glucocorticoid receptor (Homo sapiens) (UniProt P04150). The experiment in a line: GR-EFC Redistribution (AID 451; calls by dose curve; further: potency means the concentration at half of the fitted maximal effect). The settings on record: CHO-K1 GR-EFC translocation, beta-gal luminescence, 2 h. A digest of the protocol:
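Translocation of GR-ED fusion to nuclear EA restores b-gal, read by luminescence after 1 h room-temperature detection. Engineered CHO-K1 biosensor cells, 1,000/well, exposed 2 h at 37 C to titrations up to 46 uM final.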

Assay [6] concerns the target Mitogen-activated protein kinase 10 (Mus musculus) (UniProt Q61831). The experiment in a line: JNK3 AlphaScreen Assay (AID 530).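 Further: kinase came from lysate of stimulated human HepG2 cells; signal reports phosphorylation of biotinylated GST-cJun 1-79 at Ser73 with 10 µM ATP; on the % scale 0 is the no-effect control and ±100 the full control effect.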 The note with it: JNK3 lysate, c-Jun phosphorylation; series mostly up to 57.1 µM. A digest of the protocol:
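Compound titrations were preincubated 15 minutes at room temperature with substrate, antibody and pre-activated JNK3-containing HepG2 lysate. Reactions were started with 10 uM ATP and stopped with EDTA-containing bead buffer for AlphaScreen detection.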
Background: Bead proximity is the source of the signal in Alpha formats.

The target of assay [7] is 3',5'-cyclic-AMP phosphodiesterase 4B (Homo sapiens) (UniProt Q07343). As to the kind of experiment: qHTS Assay for Inhibitors of PDE-IV (AID 607; active means well fitted activation curve with a large enough effect in the main read-out, with a control signal flat, not every such curve was filed as active; further: % of control where 0% means no effect). The settings on record: HEK293 ACTOne CNG channel cells, membrane potential fluorescence; series mostly up to 22.9 µM. The gist of the method:
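Live HEK293 cells with a modified cyclic nucleotide-gated (CNG) channel report intracellular cAMP via membrane-potential dye fluorescence (ex 535/em 590 nm). Endogenous PDE-IV was targeted. Compounds were tested at up to 22.9 uM final; RO 20-1724 100 uM served as control.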

A short description of assay [8]: qHTS Assay for Lipid Storage Modulators (AID 1519; calls by dose curve). The settings on record: Drosophila S3 cells, BODIPY lipid droplet/cell ratio, laser cytometry, cells loaded with oleic acid; for activity change, negative = inhibition: at 57.5 µM (top of the series). The gist of the method: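 Cells seeded at 5,000 per well were treated with compounds over a concentration series and loaded with oleic acid (400 uM, as added). Lipid droplet fluorescence (488 nm excitation, 500-530 nm channel) was read by laser-scanning cytometry and normalized to 20 uM Triacsin C.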

Assay [9] can be described thus: Primary qHTS for small molecule stabilizers of the endoplasmic reticulum resident proteome: Secreted ER Calcium Modulated Protein (SERCaMP) assay (AID 1508630; active means well fitted inhibition curve with a large enough effect; further: on the % scale 0 is the no-effect control and ±100 the full control effect). The settings on record: SH-SY5Y GLuc-SERCaMP (Gaussia luciferase released on ER calcium loss) secretion, thapsigargin, luminescence; series mostly up to 38.4 µM. A digest of the protocol: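 GLuc-SERCaMP-expressing SH-SY5Y cells, pretreated 16 h with compound, are challenged with thapsigargin to empty ER calcium stores; after 4 h, coelenterazine is added directly to the medium and luminescence is imaged.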
On the technique in general: In qHTS, concentration-response curves come from the screen itself.

Where [10] appears, read: measured here: cell count channel max response.
[11] abbreviates: measured here: lipid channel max response.

Records with an inconclusive call do not appear. Activity calls are given as the source filed them. Unless noted, the call rests on the fitted dose curve; in most records, active means well fitted curve in either direction with a large enough effect (not every such curve was filed as active); inconclusive means small, poorly fitted or top-dose-only effect, or another doubt; inactive means flat fitted curve, though single readings scatter.

Lysosomal acid glucosylceramidase (Homo sapiens), sequence (P04062 whole entry, looked up): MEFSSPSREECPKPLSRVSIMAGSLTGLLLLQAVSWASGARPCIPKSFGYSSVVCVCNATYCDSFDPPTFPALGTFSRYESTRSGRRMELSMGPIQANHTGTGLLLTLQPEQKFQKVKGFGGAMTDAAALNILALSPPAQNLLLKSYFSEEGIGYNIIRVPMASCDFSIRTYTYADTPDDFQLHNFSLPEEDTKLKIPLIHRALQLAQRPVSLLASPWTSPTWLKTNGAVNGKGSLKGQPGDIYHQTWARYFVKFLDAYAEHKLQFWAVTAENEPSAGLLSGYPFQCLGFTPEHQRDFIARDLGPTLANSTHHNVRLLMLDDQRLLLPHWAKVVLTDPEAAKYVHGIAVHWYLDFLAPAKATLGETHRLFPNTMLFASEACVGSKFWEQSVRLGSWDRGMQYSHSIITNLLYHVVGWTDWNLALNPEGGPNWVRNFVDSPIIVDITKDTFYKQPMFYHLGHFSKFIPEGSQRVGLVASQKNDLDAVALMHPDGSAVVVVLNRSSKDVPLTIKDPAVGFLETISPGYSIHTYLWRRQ
Glucocorticoid receptor (Homo sapiens), sequence (P04150 whole entry, looked up, the tested form may be a part): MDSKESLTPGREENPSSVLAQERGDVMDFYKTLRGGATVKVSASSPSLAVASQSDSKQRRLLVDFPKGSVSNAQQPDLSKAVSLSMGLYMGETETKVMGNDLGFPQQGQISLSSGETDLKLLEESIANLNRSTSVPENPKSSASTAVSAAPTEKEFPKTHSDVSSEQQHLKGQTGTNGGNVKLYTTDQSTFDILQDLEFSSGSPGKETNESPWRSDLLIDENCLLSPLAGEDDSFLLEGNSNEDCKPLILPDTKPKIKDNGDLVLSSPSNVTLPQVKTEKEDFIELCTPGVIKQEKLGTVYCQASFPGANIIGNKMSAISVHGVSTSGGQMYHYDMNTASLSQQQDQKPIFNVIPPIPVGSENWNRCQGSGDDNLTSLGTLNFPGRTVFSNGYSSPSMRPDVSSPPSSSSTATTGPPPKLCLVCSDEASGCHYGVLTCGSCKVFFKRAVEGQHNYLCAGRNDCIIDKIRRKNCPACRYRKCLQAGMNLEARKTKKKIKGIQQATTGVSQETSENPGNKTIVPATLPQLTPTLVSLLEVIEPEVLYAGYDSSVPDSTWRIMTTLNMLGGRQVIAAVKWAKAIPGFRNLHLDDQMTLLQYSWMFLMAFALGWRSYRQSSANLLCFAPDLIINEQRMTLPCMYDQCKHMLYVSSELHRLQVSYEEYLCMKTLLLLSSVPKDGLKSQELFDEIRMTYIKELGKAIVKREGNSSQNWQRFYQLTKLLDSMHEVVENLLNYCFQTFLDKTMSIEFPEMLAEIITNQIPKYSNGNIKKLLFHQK
Cytochrome P450 1A2 (Homo sapiens), sequence (P05177 whole entry, looked up): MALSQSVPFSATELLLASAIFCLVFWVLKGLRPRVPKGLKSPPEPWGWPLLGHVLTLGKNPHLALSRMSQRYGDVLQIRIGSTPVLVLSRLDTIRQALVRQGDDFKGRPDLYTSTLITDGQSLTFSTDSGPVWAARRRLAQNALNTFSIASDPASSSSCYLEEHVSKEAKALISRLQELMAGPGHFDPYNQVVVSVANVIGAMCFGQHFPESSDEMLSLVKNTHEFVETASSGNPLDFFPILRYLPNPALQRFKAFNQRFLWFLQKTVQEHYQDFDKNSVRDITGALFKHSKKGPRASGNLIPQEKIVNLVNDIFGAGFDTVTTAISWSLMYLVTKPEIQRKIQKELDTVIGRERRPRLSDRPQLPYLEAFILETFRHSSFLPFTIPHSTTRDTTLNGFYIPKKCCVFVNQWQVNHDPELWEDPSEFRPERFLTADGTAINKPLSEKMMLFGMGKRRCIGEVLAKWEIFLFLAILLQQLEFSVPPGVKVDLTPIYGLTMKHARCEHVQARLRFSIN
3',5'-cyclic-AMP phosphodiesterase 4B (Homo sapiens), sequence (Q07343 whole entry, looked up): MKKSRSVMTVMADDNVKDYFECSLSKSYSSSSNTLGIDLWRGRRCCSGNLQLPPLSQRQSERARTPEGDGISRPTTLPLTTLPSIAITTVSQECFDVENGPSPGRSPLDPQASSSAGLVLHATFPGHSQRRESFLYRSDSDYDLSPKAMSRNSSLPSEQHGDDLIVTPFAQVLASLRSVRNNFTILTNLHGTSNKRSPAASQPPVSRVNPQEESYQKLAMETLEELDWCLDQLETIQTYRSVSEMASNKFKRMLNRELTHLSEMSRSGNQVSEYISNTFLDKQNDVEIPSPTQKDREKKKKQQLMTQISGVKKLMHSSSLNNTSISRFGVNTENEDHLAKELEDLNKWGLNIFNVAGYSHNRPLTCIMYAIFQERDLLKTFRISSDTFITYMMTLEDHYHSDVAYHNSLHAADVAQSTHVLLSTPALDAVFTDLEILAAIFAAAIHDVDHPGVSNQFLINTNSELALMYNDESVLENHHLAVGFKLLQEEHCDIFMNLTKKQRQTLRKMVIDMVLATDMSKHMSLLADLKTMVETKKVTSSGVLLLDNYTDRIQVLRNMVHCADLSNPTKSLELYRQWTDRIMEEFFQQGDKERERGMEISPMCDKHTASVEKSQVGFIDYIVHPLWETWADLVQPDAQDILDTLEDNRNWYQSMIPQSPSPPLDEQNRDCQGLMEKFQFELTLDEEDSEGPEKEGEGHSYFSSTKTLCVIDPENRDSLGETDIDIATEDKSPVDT

As to `Cn1cccc1C(=O)N1CCC2(CC1)CN(Cc1ccc(C#N)cc1)C2`, the Potency in assay [1] is > 11.4 µM (inactive); in assay [5], > 46 µM (inactive). The activity change, negative = inhibition in assay [2] was 6.46% (inactive); in assay [8], 4.17% (inactive). Further, the Potency entry in assay [3], in [6] and in assay [7] was “inactive” throughout. In addition, in assay [4], the activity, negative = inhibition is -7.55% (inactive). Also, the max response turned out to be 20.5% in assay [8] (setting [10]) and 25.8% in [8] (setting [11]). Moreover, the result in assay [9] was inactive.
As to `CN1CCCC2(CCN(S(=O)(=O)c3ccccc3)CC2)C1`, the Potency in [1] was > 11.4 µM (inactive); in assay [3], 20 µM (active); in assay [5], > 46 µM (inactive). The activity change, negative = inhibition in assay [2] is 17.6% (inactive); in assay [8], 2.33% (inactive). In assay [4], the activity, negative = inhibition was -3% (inactive). Further, the Potency entry in [6] and in [7] was “inactive” in each case. Further, the values for the max response in assay [8] (setting [10]) and in [8] (setting [11]) were 19.8% and 25%, respectively. Besides, the result in [9] was inactive.
For `O=C(Nc1cccc(F)c1)N1CC[C@@]2(CCCN(C(=O)c3cc(C(F)(F)F)cc(C(F)(F)F)c3)C2)C1`, the figures for the Potency in assay [1] and in assay [5] were > 11.4 µM (inactive) and > 46 µM (inactive), respectively. For the same molecule, the values for the activity change, negative = inhibition in [2] and in [8] were -8.61% (inactive) and 5.77% (inactive), respectively. For the same molecule, the Potency result in assay [3], in assay [6] and in assay [7] was “inactive” in each case. Also, in assay [4], the activity, negative = inhibition was -4.49% (inactive). In addition, the max response in [8] (setting [10]) is -3.02%; in assay [8] (setting [11]) it was 6%. For the same molecule, the result in assay [9] was inactive.
For `O=C(c1ccncc1)N1CCC2(CC1)CCN(c1ccccn1)CC2`, the Potency in assay [1] is > 11.4 µM (inactive); in [3] it was 12.6 µM (active); in assay [5], > 46 µM (inactive). The activity change, negative = inhibition was 8.14% (inactive) in assay [2] and 6.99% (inactive) in assay [8]. In [4], the activity, negative = inhibition is -1.09% (inactive). Besides, the Potency result in [6] and in assay [7] was “inactive” in each case. The max response in assay [8] (setting [10]) was 10.7%; in assay [8] (setting [11]), 20.3%. Also, the outcome in [9] was inactive.
Regarding `CC(C)CN1CCC2(CC1)CCN(C(=O)c1cccn1C)CC2`, the Potency is > 11.4 µM (inactive) in assay [1] and > 46 µM (inactive) in [5]. Also, the activity change, negative = inhibition was -13.5% (inactive) in assay [2] and 0.342% (inactive) in assay [8]. The Potency result in assay [3], in assay [6] and in [7] was “inactive” throughout. Moreover, the activity, negative = inhibition in assay [4] was -4.86% (inactive). In addition, the max response in [8] (setting [10]) was -5.62%; in assay [8] (setting [11]), -4.46%. For the same molecule, the outcome in assay [9] was inactive.
With `COc1ccc(C(=O)N2CCC3(CCCN(Cc4ccccc4OC)C3)CC2)cc1`, the Potency in [1] is > 11.4 µM (inactive); in assay [5], > 46 µM (inactive). The activity change, negative = inhibition in [2] is 0.332% (inactive); in [8], -0.879% (inactive). Further, the Potency result in assay [3], in assay [6] and in assay [7] was “inactive” throughout. Moreover, the activity, negative = inhibition in assay [4] is -6.54% (inactive). Moreover, the max response is -8.51% in assay [8] (setting [10]) and -6.45% in [8] (setting [11]). The result in [9] was inactive.
Turning to `O=C(c1csnn1)N1CCC2(CC1)CCN(C(c1ccccc1)c1ccccc1)CC2`, the Potency in [1] is > 11.4 µM (inactive); in [5], > 46 µM (inactive). The activity change, negative = inhibition is -5.85% (inactive) in assay [2] and -2.09% (inactive) in assay [8]. In addition, the Potency entry in [3], in [6] and in assay [7] was “inactive” throughout. The activity, negative = inhibition in assay [4] is 4.86% (inactive). Also, the max response in [8] (setting [10]) came out at 3.93%; in assay [8] (setting [11]) it was 2.32%. The result in [9] was inactive.
